Screens: PubChem BioAssay, National Center for Advancing Translational Sciences (NCATS)
HT1080 IDH1KD tx – qHTS for induction of synthetic lethality in tumor cells producing 2HG: qHTS for the HT-1080-IDH1KD cell line. HT-1080 IDH1 knockdown viability, ATP luminescence, 48 h. Potency, µM (titrated, usually from 46.1 µM), without a hit: at the top dose activity, negative = toxicity, hits mostly cytotoxic. 360,000 compounds, 2% hits;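 further: 0% = DMSO wells and -100% = cell-free medium wells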
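Using the IDH1-knockdown HT-1080 line run in the same batch and compound series as the NT line, viability after 48 h at 37 °C was determined by CellTiter-Glo luminescence and expressed as % activity.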
KB-V1 MDR tox – qHTS assay for MDR1-selective chemotherapeutics: Primary screen using the drug-selected MDR subline cells KB-V1. KB-V1 MDR cells viability, CellTiter-Glo, 72 h. 400,000 compounds, 3.4% hits. Potency, µM (top dose mostly 46.1 µM), hits mostly cytotoxic. AID 1347076, 2019; further: on the % scale 0 is the no-effect control and ±100 the full control effect; nearly all actives have a fitted effect of over 60% in size
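qHTS viability screen in drug-selected KB-V1 MDR cells: 72 h compound treatment at 37 degrees C, ATP luminescence end point.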
HT1080NT lethal – qHTS for induction of synthetic lethality in tumor cells producing 2HG: qHTS for the HT-1080-NT fibrosarcoma cell line. HT-1080-NT fibrosarcoma viability, CellTiter-Glo ATP luminescence, 48 h. Potency, µM (series often up to 46.1 µM), for the others: top-dose activity, negative = less viability, usual class: cytotoxic. 360,000 compounds, 1.6% hits. AID 686970, 2013;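 further: NT is the 2HG producing partner of a matched IDH1 knockdown line; 0% = DMSO-treated cells and -100% = media-only wells without cells; nearly all actives have a fitted effect of over 55% in size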
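750 cells/well, RPMI + 5% FBS; 2 h settle, compound pin-transfer, 48 h at 37 degrees C. CellTiter-Glo 10 min RT, luminescence. Normalized to DMSO and media-only wells.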
MCF10A rereplic – A quantitative high throughput screen for small molecules that induce DNA re-replication in MCF 10a normal breast cells. MCF 10A DNA re-replication, Hoechst nuclear intensity, 48 h. Potency, µM (series often up to 46.1 µM), inactives show at the top dose activity, positive = re-replication, usual class: activators. 350,000 compounds, 2.9% hits; further: % of control where 0% means no effect; nearly all actives have a fitted effect of over 50% in size
SW480 rereplic – A quantitative high throughput screen for small molecules that induce DNA re-replication in SW480 colon adenocarcinoma cells. SW480 DNA re-replication, Hoechst DNA content imaging, 48 h. Potency, µM (series often up to 46.1 µM), inactives show at the top dose re-replication activation, hits mostly activators. 340,000 compounds, 1.8% hits; further: % of control where 0% means no effect; nearly all actives have a fitted effect of over 55% in size
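Compounds, transferred as 23 nL by pin tool, were incubated with cells for 48 hr; DNA content per nucleus was then quantified by Hoechst staining and fluorescence plate imaging.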
KB-3-1 cytotox – qHTS assay for MDR1-selective chemotherapeutics: Primary screen using the parental adenocarcinoma cell KB-3-1. KB-3-1 viability, CellTiter-Glo ATP luminescence, 72 h. Potency, µM (series often up to 46.1 µM), most hits filed as cytotoxic. 400,000 compounds, 1.4% hits. AID 1347075, 2019; further: on the % scale 0 is the no-effect control and ±100 the full control effect; nearly all actives have a fitted effect of over 60% in size
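Multi-concentration cytotoxicity screen in KB-3-1 cells grown in DMEM lacking phenol red with 10% FBS. After 72 h at 37 °C with compound, ATP-dependent luminescence was recorded.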
An asterisk follows results filed as active; i = inactive; ? = inconclusive; · = not tested or not shown; [ ] = another dose, or the depositor's remark. A selection: hits, their analogues and other compounds. The true share with any hit is near 8%. The call rests on the fitted dose curve; in most records, active means well fitted curve in the direction sought with a large enough effect; inconclusive means small, poorly fitted or top-dose-only effect, or another doubt; inactive means no such curve, though single readings can be large; an effect the other way counts as inactive or inconclusive. Potency means the concentration at half of the fitted maximal effect.

SMILES	HT1080 IDH1KD tx	KB-V1 MDR tox	HT1080NT lethal	MCF10A rereplic	SW480 rereplic	KB-3-1 cytotox
COc1ccc(-n2c(COc3cccc4ccccc34)nnc2SCC#N)cc1	?	i	?	?	-3%	?
CC(C)=CCn1c2ccc(NC(=O)Nc3cccnc3)cc2c(=O)n1C	10%	i	?	·	·	i
Cn1cnnc1SCC(=O)Nc1ccc(C#N)cc1	·	i	·	·	·	i
O=C(Oc1cccc2ccccc12)c1ccccc1	5%	i	-1%	0%	-2%	i
CCCCCCCCCCCC(=O)OCC(O)CO (stereo not given)	·	·	·	0%	-1%	·
Cc1ccc(C)c(NC(=O)c2cc(-c3cc(C)ccc3O)n[nH]2)c1	?	i	33µM*	-3%	4%	i
CCN(c1ccccc1)S(=O)(=O)c1nnc(NC(=O)C(C)Oc2ccccc2)s1 (stereo not given)	·	i	·	·	·	i
Cc1ccc(S(=O)(=O)N2CCC(=O)N(C(COCc3cccc(C)c3)Cc3ccccc3)CC2)cc1 (stereo not given)	-2%	i	-9%	8.2µM*	?	i
Oc1ccc2sc(-c3ccccc3O)c(-c3ccc(OCCN4CCCCC4)cc3)c2c1	16µM*	i	?	·	·	?
Cc1ccc2c(c1)c1c(n2CC(O)CNC2CCCC2)CCCC1 (stereo not given)	-14%	21µM*	?	?	?	?
Cc1cc(Br)ccc1NC(=O)COc1cc(=O)n(C)c2ccccc12	·	i	·	·	·	i
N#Cc1c(C(F)(F)F)cc(-c2ccc(F)cc2)[nH]c1=O	-13%	i	-8%	21µM*	452%	i
COc1cccc(Nc2nc(C)nc3c2oc2ccccc23)c1	?	i	-10%	?	5%	i
Cc1ccc(CN2c3ccccc3-c3nc(SCC(=O)Nc4c(C)cc(C)cc4C)ncc3S2(=O)=O)cc1	·	i	·	·	·	i
CCOc1ccc(N(C)S(=O)(=O)c2cc(-c3cc(C)no3)ccc2C(C)C)cc1	-6%	i	5%	?	?	?
COc1cccc(NC(=O)c2cc(CN3CCOCC3)on2)c1	·	i	·	·	·	i
Cc1ccc(C(=O)N/C(=C/c2ccc(-c3ccc([N+](=O)[O-])cc3)o2)C(=O)NCCCN(C)C)cc1	?	i	23µM*	?	23µM*	i
Oc1ccc(/C=N/n2c3ccccc3c3ccccc32)cc1	23µM*	i	?	?	14%	i
COC(=O)[C@@]1(Cc2ccc(OC)cc2)[C@H]2c3cc(C(=O)N(C)C)n(Cc4ccc(OC(F)(F)F)cc4)c3C[C@H]2CN1C(=O)c1ccccc1	-22%	?	-19%	?	18µM*	?
CC(=O)c1sc2c(c1OC(=O)c1ccc(Cl)cc1Cl)c(=O)n(-c1ccccc1)c(=S)n2-c1ccccc1	2.6µM*	?	1.5µM*	?	4%	?
COC(=O)c1cc2c(ccn2-c2ccc(F)cc2)n1CC(=O)OC(C)C	-22%	?	-2%	16µM*	-8%	i
CCOC(=O)c1c(C)[nH]c(C(=O)COC(=O)CNC(=O)c2ccc(Cl)cc2)c1C	3%	4.1µM*	1%	-3%	·	i
CC(C)(C)N1C(=O)Cc2c1nc(N)c1c(N)nc(N3CCCCC3CO)c(C#N)c21 (stereo not given)	-1%	?	-8%	15µM*	8%	?
CCCCCOc1ccc(C(=O)CCC(=O)NC(C)c2ccc(S(N)(=O)=O)cc2)cc1 (stereo not given)	-20%	?	-25%	?	26%	i
CCOC(=O)C1(Cc2cccc(F)c2)CCN(Cc2cn(CC)nc2C)CC1	-12%	?	4%	-2%	2%	i
SMILES	HT1080 IDH1KD tx	KB-V1 MDR tox	HT1080NT lethal	MCF10A rereplic	SW480 rereplic	KB-3-1 cytotox
COc1cccc(-c2ncc3ccccc3c2COC(=O)c2ccc(C(F)(F)F)cc2)c1	12%	i	6%	-5%	2%	i
CC(=O)OCCNc1cc(Sc2nc3ccccc3[nH]2)c2nonc2c1[N+](=O)[O-]	18µM*	i	-37%	?	?	?
Cc1ccccc1Nc1scc(-c2ccc(Cl)cc2)[n+]1-c1ccccc1C	-4%	i	-4%	?	-8%	9.2µM*
Oc1ccc(CNc2ccccc2)c2cccnc12	?	i	5.8µM*	?	?	?
COc1cc(S(C)=O)ccc1-c1nc2ncccc2[nH]1 (stereo not given)	12%	i	19%	-4%	-49%	i
OC(c1cccc(CN2CCCCC2)c1)c1ncc(-c2cccc3ccccc23)[nH]1 (stereo not given)	?	i	16µM*	·	·	i
CC1=C(C(=O)Nc2cccnc2)C(c2ccc(C)cc2)n2nc(SCc3ccccc3F)nc2N1 (stereo not given)	·	i	·	·	·	i
O=C(Nc1ccccc1C(F)(F)F)C1(S(=O)(=O)c2ccc(Cl)cc2)CC1	·	i	·	·	·	i
CCCN(CCC)S(=O)(=O)c1ccc(NS(=O)(=O)c2ccc(F)cc2)cc1	-7%	i	3%[9.24 µM]	?	0%	i
COc1cc2ccccc2cc1C(=O)N1CCc2ccccc21	?	i	?	16µM*	?	?
Cc1ccc(OCCn2cc(/C=C(\C#N)C(=O)NCC3CCCO3)c3ccccc32)cc1 (stereo not given)	-10%	21µM*	-4%	18%	·	i
